Out of some 370,000 compounds screened, about 3,300 (0.89%) were called active.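 Rule for the calls: active = activation above the mean of all tested compounds plus 3 SD, computed per campaign excluding outliers beyond control limits (cut at about 13% in these data); inactive = the rest.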 The full list was thinned out, with actives kept by preference.

In this experiment the target is Kallikrein-7 (Homo sapiens) (UniProt P49862). Nature of the experiment: proKLK7 zymogen activators, primary screen, biochemical, fluorescence intensity (AID 652039). The settings on record: purified proKLK7, EDANS-DABCYL substrate fluorescence; at 7 µM; hits give high values; 100% is mature enzyme control, 0% vehicle.
Sequence of Kallikrein-7 (Homo sapiens) (P49862 whole entry, looked up): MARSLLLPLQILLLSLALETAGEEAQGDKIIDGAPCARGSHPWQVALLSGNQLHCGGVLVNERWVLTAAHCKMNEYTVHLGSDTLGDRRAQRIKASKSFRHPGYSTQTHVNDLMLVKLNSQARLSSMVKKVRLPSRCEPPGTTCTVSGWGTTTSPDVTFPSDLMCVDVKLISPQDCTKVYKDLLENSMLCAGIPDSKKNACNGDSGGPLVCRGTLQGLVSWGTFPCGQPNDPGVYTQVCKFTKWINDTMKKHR
Take `Cc1ccc(-n2c(SCC(=O)Nc3ccc(S(=O)(=O)Nc4nccs4)cc3)nnc2-c2cccnc2)cc1`: the activation is 0.82% (inactive).

Consider `C[C@H]1CCC/C=C/C(=O)c2c(O)cc(O)cc2CC(=O)O1`, for which the activation was 0.41% (inactive). With `Cc1nn(Cc2ccccc2)c(C)c1C(=O)NCCCN1CCCC1=O` the figure was -0.1% (inactive); with `CCn1c(=N)c(C(=O)NCCCOC)cc2c(=O)n3cccc(C)c3nc21`, 62.3% (active); with `CCOc1ccc(N(CC(=O)Nc2c(C)n(C)n(-c3ccccc3)c2=O)S(=O)(=O)c2ccc(Cl)s2)cc1`, -0.38% (inactive). With `O=C(Nc1nc2ccc(Cl)cc2s1)c1cc(-c2ccc(Cl)cc2)nc2ccccc12` the figure was 0.7% (inactive); with `CN1C[C@]2(C=C3CCCCC3n3c(=O)n(-c4ccccc4)c(=O)n32)N=C1NC(=O)c1ccccc1` (stereo not given in full), 0.02% (inactive); with `COC(=O)C[C@@H]1CC[C@@H]2[C@H](COc3ccc(NC(=O)c4cccc(F)c4)cc3C(=O)N2C)O1`, -0.18% (inactive). Consider `Cc1cc2nc(C(F)(F)F)cc(-c3cccs3)n2n1`, for which the activation is -1.33% (inactive). In the case of `COc1ccc(CN2C/C(=C/c3ccccc3)N3C(=O)C[C@@H](c4ccccc4)N=C23)c(OC)c1` it was -0.63% (inactive). Regarding `CCOc1cc(C2C(C(=O)OC)=CN(C3CCCC3)C=C2C(=O)OC)cc(Br)c1O`, the activation is -0.82% (inactive).

For `COc1ccc(C(=O)N2CCCN(C)CC2)c(OC)c1`, the activation is -0.04% (inactive). For the compound `O=C(NCc1cccs1)C1CCN(S(=O)(=O)c2ccccc2[N+](=O)[O-])CC1`, the activation was 0.23% (inactive).

Turning to `CCn1c(SCC(C)=O)nc2sc3c(c2c1=O)CCCC3`, the activation was 0.36% (inactive). In the case of `CC(NCc1ccco1)C(=O)N1CCCCC1` (stereo not given) it was 0.56% (inactive); in that of `COc1ccc2nc(-c3ccccn3)ccc2c1`, 20.9% (active). `O=C(c1cccc(N2CCCC2=O)c1)N1CCOCC1`: the activation was -0.32% (inactive). In the case of `COC(=O)Cc1nc2c(N)nc(N)nc2[nH]c1=O` it was 29.9% (active). With `C/C(N)=C(/C#N)C(=O)COC(=O)c1cc(-c2cccc(Br)c2)nc2ccccc12` the figure was 0.31% (inactive); with `Nc1c(-c2ccc(F)cc2)cnc2ncnn12`, 0.09% (inactive).

As to `Cc1cccn2c(=O)c3cc(C#N)c(=O)n(CCCN4CCOCC4)c3nc12`, the activation was 39.9% (active). In the case of `COc1cccc(CSc2nnc(-c3cccnc3)n2Cc2ccccc2)c1`, the activation is -0.18% (inactive).

On to `O=S1(=O)c2c(cccc2N2CC[C@H](O)C2)O[C@@H]2CCN1C2`, for which the activation was -0.53% (inactive). Regarding `COC1=C[C@H](C(=O)NCCNC(C)=O)[C@H](C)[C@@H](c2ccccc2)CC1=O`, the activation was 0.74% (inactive). In the case of `CCCCCC(=O)Nc1ccc(-c2cn3cccnc3n2)cc1` it was 52.5% (active).

The values are drawn from PubChem BioAssay AID652039 (The Scripps Research Institute Molecular Screening Center, 2013).
